Reference: PMC4336329 (PLoS ONE, 2015)
About 14,000 (4.5%) of roughly 310,000 compounds showed an effect of 50% or more. The effect is printed as a negative number. This is one part of a sample in which strong results are shown more often than they occur.

Biological target: human ether-à-go-go-related gene (hERG) potassium channel (human, UniProt Q12809)
Assay: primary screen, population patch clamp on CHO cells stably expressing hERG; higher = less effect of the substance
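Note: peak tail current of the secondary pulse compared with the same well before compound.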

Chain of human ether-à-go-go-related gene (hERG) potassium channel (Q12809 whole entry, looked up): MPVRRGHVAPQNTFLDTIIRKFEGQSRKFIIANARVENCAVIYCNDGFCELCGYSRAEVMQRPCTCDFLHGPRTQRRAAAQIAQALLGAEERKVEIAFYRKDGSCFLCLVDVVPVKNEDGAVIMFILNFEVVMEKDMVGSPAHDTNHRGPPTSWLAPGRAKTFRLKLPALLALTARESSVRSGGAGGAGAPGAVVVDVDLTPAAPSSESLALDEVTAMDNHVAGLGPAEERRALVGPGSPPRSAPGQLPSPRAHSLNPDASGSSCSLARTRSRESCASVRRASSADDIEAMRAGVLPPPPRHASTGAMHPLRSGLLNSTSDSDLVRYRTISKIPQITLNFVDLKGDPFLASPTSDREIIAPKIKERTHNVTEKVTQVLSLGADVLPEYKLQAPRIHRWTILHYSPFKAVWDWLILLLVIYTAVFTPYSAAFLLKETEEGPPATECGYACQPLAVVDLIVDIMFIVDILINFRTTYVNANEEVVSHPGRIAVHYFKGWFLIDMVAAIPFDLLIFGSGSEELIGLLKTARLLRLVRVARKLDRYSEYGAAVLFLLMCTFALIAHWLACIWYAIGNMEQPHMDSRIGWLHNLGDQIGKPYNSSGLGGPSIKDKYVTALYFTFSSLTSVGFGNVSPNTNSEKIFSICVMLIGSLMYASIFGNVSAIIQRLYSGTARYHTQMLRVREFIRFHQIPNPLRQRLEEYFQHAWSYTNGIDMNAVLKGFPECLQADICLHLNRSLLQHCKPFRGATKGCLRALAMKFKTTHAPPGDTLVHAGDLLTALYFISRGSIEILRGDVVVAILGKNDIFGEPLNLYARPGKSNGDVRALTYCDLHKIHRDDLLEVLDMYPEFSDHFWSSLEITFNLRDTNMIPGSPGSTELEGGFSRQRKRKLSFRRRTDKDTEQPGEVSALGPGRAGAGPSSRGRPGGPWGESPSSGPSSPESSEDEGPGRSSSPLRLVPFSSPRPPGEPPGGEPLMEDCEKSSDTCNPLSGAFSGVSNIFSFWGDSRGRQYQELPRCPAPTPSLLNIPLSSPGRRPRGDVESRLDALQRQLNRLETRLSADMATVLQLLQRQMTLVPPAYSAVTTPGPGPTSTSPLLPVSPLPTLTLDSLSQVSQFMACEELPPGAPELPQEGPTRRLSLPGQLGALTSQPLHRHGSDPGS

Row | Structure (SMILES) | hERG current change (%, negative = inhibition) at 10uM
1 | O=C(CN1CCN(c2ccc(Cl)cc2)CC1)Nc1ccc(F)c(F)c1 | -18.7%
2 | O=c1c2ccccc2ncn1-c1ccc([N+](=O)[O-])cc1[N+](=O)[O-] | 10.7%
3 | N#CCC(=O)Nc1nc(-c2ccc3c(c2)OCCO3)cs1 | 13.1%
4 | O=C(CCn1c(=O)oc2ccccc21)N1CCN(c2ccccc2F)CC1 | -23.8%
5 | COCCCNC(=O)c1ccc(NS(C)(=O)=O)cc1 | -2.85%
6 | Cc1nc(-n2nnc3cc(C)c(C)cc32)c2c3c(sc2n1)CCCC3 | -1.48%
7 | O=C(CNC(=O)c1ccc2c(c1)OCO2)N/N=C/c1cc(Br)ccc1O | 20.1%
8 | CN(C)C1(CNC(=O)c2ccc(NS(=O)(=O)c3ccc(Cl)c(Cl)c3)cc2)CCCCC1 | -74.1%
9 | COc1ccccc1/C=N/Nc1nccnc1Cl | -11.5%
10 | CCOc1ccc(/C(O)=C2/C(=O)C(=O)N(CC3CCCO3)C2c2ccco2)cc1 (stereo not drawn) | 14.2%
11 | CCOc1ccc(Cl)cc1CNCCNCCO.Cl | 24.3%
12 | Cc1sc2ncnc(NCC(C)(C)N3CCOCC3)c2c1C | -71.7%
13 | O=C(CN1CCC(C(=O)c2ccc(F)cc2)CC1)Nc1ccc(F)cc1 | -64.7%
14 | O=C(NCC1CCCO1)c1ccc(-c2cccc(C(F)(F)F)c2)o1 (stereo not drawn) | -16.2%
15 | Cc1noc(C)c1CCC(=O)NC1CCCN(Cc2ccc(Cl)cc2)C1 (stereo not drawn) | -24%
16 | Cc1c(C)n(C)c2ccc(C(=O)NCCCN3CCOCC3)cc12 | 10.8%
17 | CCN1CCc2c(C#N)c(NCc3ccccc3)nc(N(CC)CC)c2C1 | -68.5%
18 | COc1ccc(C(CCNCc2ccc(OC(C)C)cc2)C(C)C)cc1 (stereo not drawn) | -39%
19 | CCOc1ccc(C(=O)NCCNC(=O)c2ccc(OCC)cc2)cc1 | 9.15%
20 | COc1ccccc1S(=O)Cc1ccc(C(=O)NCc2ccccc2Cl)o1 (stereo not drawn) | -19.5%
21 | CCc1n[nH]c(=S)n1/N=C/c1ccc(NC(C)=O)cc1 | 13%
22 | COc1ccc(NC(=O)c2ccc(Cl)nc2)cc1S(=O)(=O)N1CCCCC1 | -59%
23 | CCN(CC)C(=O)c1cccc(C)c1 | 0.757%

Row | Structure (SMILES) | hERG current change (%, negative = inhibition) at 10uM
24 | COC(c1ccccc1)c1nnc(CCC(=O)NC2C3CC4CC(C3)CC2C4)o1 (stereo not drawn) | -3.85%
25 | COc1ccc(CN(C(=O)CN2C(=O)NC3(CCC(C)CC3)C2=O)C(C)Cc2cccs2)cc1 (stereo not drawn) | -68.7%
26 | CS(=O)(=O)NC1CCN(Cc2ccccc2)CC1 | -2.95%
27 | O=[N+]([O-])c1ccc(C(O)CSC(=S)N2CCCCC2)cc1 (stereo not drawn) | -3.13%
28 | COc1ccc(-n2c(=O)c3c4c(sc3n(CC(=O)NCc3ccco3)c2=O)CCC4)c(OC)c1 | -4.75%
29 | O=[N+]([O-])c1ccc(O)c(NC(=S)Nc2ccccc2)c1 | 23.9%
30 | COc1ccc(C2c3ccc(O)cc3Oc3ncn(Cc4ccco4)c(=N)c32)cc1 (stereo not drawn) | -71.9%
31 | O=C(OCc1ccccc1F)c1ccc2c(c1)-c1ccccc1C2=O | 16.4%
32 | C(#Cc1ccccc1)C[N+]1(CC#Cc2ccccc2)CCCC1.[Br-] | -55.5%
33 | Oc1ccccc1CNc1nc2ccccc2n1CCN1CCCCC1 | -2.31%
34 | CCN(CC(=O)Nc1cc(C)nn1-c1nc(C)cc(C)n1)Cc1ccccc1 | -42.8%
35 | O=C(NCCCN1CCOCC1)C(=O)N/N=C/c1ccccc1 | -20.2%
36 | O=C1C(=Cc2ccco2)C(=O)c2ccccc21 | 8.17%
37 | CCCC(C)NS(=O)(=O)c1ccccc1 (stereo not drawn) | -18.4%
38 | N=c1c2c(-c3ccccc3)c(-c3ccccc3)n(Cc3ccccc3)c2ncn1CCO | -37.6%
39 | CC(C)CCNC(=O)C1CCCN(S(=O)(=O)c2ccc(F)cc2)C1 (stereo not drawn) | 6.85%
40 | COc1cc(CNc2ccc3[nH]c(=O)[nH]c3c2)cc(Cl)c1OCC(=O)NC(C)(C)C | 4.56%
41 | COc1cccc(NC(=O)NCc2ccc(F)cc2)c1 | -5.73%
42 | COc1ccc(CN2CCNC(=O)C2CC(=O)NCCCC2CCCC2)c(C)c1C (stereo not drawn) | 5.39%
43 | O=C(CSc1nc2c([nH]c3ccccc32)c(=O)n1-c1ccccc1)NCC1CCCO1 (stereo not drawn) | 3.52%
44 | O=C(CNC(=S)N(CCCN1CCOCC1)Cc1cccs1)NC1CCCC1 | -19.7%
45 | Cc1cc(OCC(=O)NCc2ccccn2)c2c(C)cc(=O)oc2c1 | -7.15%
46 | Cc1ccc(S(=O)(=O)N2CCN(S(=O)(=O)c3ccc(C)cc3)C2)cc1 | -24.9%

Row | Structure (SMILES) | hERG current change (%, negative = inhibition) at 10uM
47 | COc1cccc(NC(=O)CCC2CCN(C(=O)c3ccc(C(C)=O)s3)CC2)c1 | -36.9%
48 | Cc1cccc(N2C(=O)NC(=O)/C(=C\c3cc(C)n(-c4sc5c(c4C#N)CCCC5)c3C)C2=O)c1C | 4.35%
49 | Cc1nc(N2CCN(C(=O)c3ccco3)CC2)c2c3c(sc2n1)CCCC3 | -64.1%
50 | C#CC1(NC(=O)NC(C)(C)C)CCCCC1 | 15.7%
51 | CCC(=O)c1ccccc1OCCN1CCN(CC)CC1.O=C(O)C(=O)O | -13.7%
52 | COCc1ccc(CN2CCCC(CO)(Cc3ccccc3C)C2)o1 (stereo not drawn) | 2.18%
53 | O=C(O)CCC(=O)N1CCN(c2ncccc2C(F)(F)F)CC1 | 9.74%
54 | CC(C)N(C(=O)CSc1nnc(CSc2ncccn2)n1C)C(C)C | 32.8%
55 | CCN(CC)CCNCc1cc(Cl)ccc1OCc1ccccc1F.Cl | -72.8%
56 | C[C@H]1CCC(=O)N(CCSc2ccc(Br)cc2)CC1 | -23.8%
57 | O=C1c2ccccc2-c2onc3c(N4CCN(CCO)CC4)cc(N4CCN(C(=O)c5ccco5)CC4)c1c23 | -22.1%
58 | COc1ccccc1COCC(O)CNCC1(N2CCCCC2)CCCCC1.O=C(O)C(=O)O (stereo not drawn) | -30.9%
59 | O=C(c1ccccc1)c1cccn1CC(=O)N1CCCCCC1 | 5.2%
60 | COCCN=C1N[C@@H](c2ccc(Br)cc2)C(C(=O)OC)=C(C)N1Cc1ccccc1 | -55.3%
61 | CCCOc1ccccc1-n1sc2c(c1=S)-c1cc(OC)cc3c1N(C(=O)C3=O)C2(C)C | 18.5%
62 | Cc1nn(CC(=O)Nc2cc(S(=O)(=O)N(C)C)ccc2Cl)c(C)c1[N+](=O)[O-] | -20.9%
63 | O=C(NCC1CCCO1)C1CCCN(Cc2cnn(-c3ccccc3)c2-n2cccc2)C1 (stereo not drawn) | -11.2%
64 | COc1ccc(OC)c(N2C(=O)NC(=O)C(CCc3ccncc3)(CCc3ccncc3)C2=O)c1 | -41.2%
65 | CCOC(=O)c1noc(C)c1C(=O)Nc1nc(C)cc(C)n1 | 11.5%
66 | CCc1ccc(CN(C)C(=O)CCc2nc3ccccc3n(-c3ccc(OC)cc3)c2=O)cc1 | -0.36%
67 | C=CCN(C(=O)C1CC(=O)N(C2CCCC2)C1)c1nc(-c2ccc(S(C)(=O)=O)cc2)cs1 (stereo not drawn) | -47.1%
68 | Cc1ccc(-n2cnc3ncnc(-c4ccccc4)c32)cc1 | -6.83%
69 | CCn1c(/C=C/Nc2ccccc2)[n+](CC)c2ccc(Cl)cc21.[I-] | -78.6%

Row | Structure (SMILES) | hERG current change (%, negative = inhibition) at 10uM
70 | Cc1cccc(N2CCc3c2nc2ccc(Br)cc2c3N)c1.Cl | 6.56%
71 | N#Cc1c(-c2ccccc2)nc(-c2ccccc2)[nH]c1=O | 13.4%
72 | CCc1ccc(NC(=O)C[n+]2cc(-c3ccc(C)cc3)n3c2CCC3)cc1.[Cl-] | -63.1%
73 | Cc1nc2cc3nc(C(F)(F)F)[nH]c3cc2[nH]1 | 0.0754%
74 | Cc1cc(C)c(C)c(OCC(=O)N2CCN(c3ccccn3)CC2)c1 | -33.6%
75 | CCN1CCN(C(=O)C2CCN(c3nnc(C)c4c(C)n(-c5ccc(C)cc5)nc34)CC2)CC1 | 3.86%
76 | CCn1nc([N+](=O)[O-])c2c(-c3nc4ccccc4o3)c(N)n(CCCOC)c2c1=O | 14.5%
77 | Cc1cccc(NC(=O)CN2CCN(CC(=O)Nc3ccc(-c4ccccc4)cc3)CC2)c1C | -17%
78 | COc1ccc(C(=O)c2coc3ccc(O)c(CN4CCCCC4)c23)cc1 | -76.9%
79 | O=C(CCc1ccccc1)N1CCCC1 | 8.96%
80 | COC(=O)c1ccccc1NC(=O)c1ccccc1OC | -23.1%
81 | Cc1cccc2c(C(=O)O)c3cccc(C)c3nc12 | 1.39%
82 | CC(NC1c2ccccc2-c2ccccc21)c1ccccc1 (stereo not drawn) | 9.54%
83 | CC(=O)c1cccc(N(CC(=O)Nc2cc(C)cc(C)c2)S(C)(=O)=O)c1 | 13.3%
84 | CCOC(=O)c1cc(-c2ccccc2)sc1N | 0.819%
85 | CCCCN(CC)CCCNC(=O)c1ccc(CS(=O)(=O)c2ccccc2C)o1 | -35.2%
86 | Cc1cccc(-n2ncc3c2CCCC3NC(=O)CCN2Cc3ccccc3C2=O)c1C (stereo not drawn) | 2.55%
87 | CCn1ccnc1CN1CCc2c([nH]c3ccccc23)C1C(C)(C)C (stereo not drawn) | -59.7%
88 | O=S(NC1CCCCC1)C12CC3CC(CC(C3)C1)C2 (stereo not drawn) | -12.4%
89 | CCCCN(CCCC)S(=O)(=O)c1ccc(NC(=O)CN2CCOCC2)cc1 | -53.6%
90 | N#Cc1c(N)nc2c(c1-c1ccccc1)CCCC2 | -1.63%
